Hits are enriched below; roughly 12% of the tested compounds scored in any of these assays.
G9a block – inhibitors of human histone lysine methyltransferase G9a. AID 504332. Q96KQ7. G9a H3K9 monomethylation, AlphaScreen, 2 h. Potency, µM (series often up to 102 µM), for inactives: at the highest dose activity, negative = inhibition, hits mostly inhibitors. hit rate 8.8% among 350,000; further: on the % scale 0 is the no-effect control and ±100 the full control effect; nearly all actives have a fitted effect of over 75% in size
Target sequence (Q96KQ7 913-1193 limits assumed): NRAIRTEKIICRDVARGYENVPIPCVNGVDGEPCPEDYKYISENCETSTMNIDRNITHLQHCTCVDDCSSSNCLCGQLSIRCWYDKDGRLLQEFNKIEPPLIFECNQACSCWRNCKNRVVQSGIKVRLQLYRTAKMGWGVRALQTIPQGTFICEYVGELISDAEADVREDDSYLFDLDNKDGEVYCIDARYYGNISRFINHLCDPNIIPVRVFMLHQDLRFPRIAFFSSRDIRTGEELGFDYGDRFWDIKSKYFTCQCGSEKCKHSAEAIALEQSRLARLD
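Quantitative HTS format: methyltransferase activity on a biotin-tagged H3K9 peptide is measured by AlphaScreen, using a rabbit anti-monomethyl-H3K9 antibody with streptavidin donor and anti-IgG acceptor beads. Final levels are 20 nM enzyme, 500 nM peptide, 20 uM SAM; 2 h RT.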
Sfp inh – Sfp phosphopantetheinyl transferase inhibition. Biochemical Sfp PPTase activity, qHTS. Potency, µM, for inactives: largest response in the series, negative = inhibition, usual class: inhibitors. hit rate 3.5% among 310,000. AID 1490;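 further: the enzyme is Sfp with the accession as filed and its product quenches rhodamine fluorescence; 0% = enzyme reaction without inhibitor and -100% = no enzyme wells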
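Fluorescence-quenching assay: 15 nM Sfp-PPTase preincubated 15 min at room temperature with compound, then 5 uM rhodamine-CoA and 12.5 uM BHQ-2-labelled YbbR peptide added. Fluorescence (ex 525/em 598 nm) read at start and after 30 min; difference gives rate.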
HP1b binding inh – blocks HP1-beta chromodomain binding to methylated histone tails; AlphaScreen HP1-beta / biotin-H3K9me3 peptide binding; Potency, µM (titrated, usually from 114 µM), for the others: at the highest dose activity change, negative = inhibition, hits mostly inhibitors; hit rate 0.56% among 390,000; AID 540317; further: nearly all actives have a fitted effect of over 70% in size
Target sequence (P83916 whole entry, looked up): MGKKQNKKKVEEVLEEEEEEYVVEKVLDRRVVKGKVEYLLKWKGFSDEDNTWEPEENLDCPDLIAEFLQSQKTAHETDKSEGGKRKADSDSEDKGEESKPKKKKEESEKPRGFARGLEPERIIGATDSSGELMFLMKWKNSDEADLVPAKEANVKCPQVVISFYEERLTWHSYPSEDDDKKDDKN
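HP1-beta protein (50 nM final) preincubated 30 min at room temperature with biotinylated H3(1-18)K9me3 peptide (50 nM) in PBS pH 7.4, 0.01% Tween-20, then compound added for 30 min. AlphaScreen streptavidin donor/nickel chelate acceptor beads (10 ug/mL final), 30 min dark, luminescence read.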
BAZ2B inh – blocks human BAZ2B; Q9UIF8; AlphaScreen BAZ2B-H3K14Ac peptide displacement; Potency, µM (series often up to 114 µM), without a hit: at the highest dose activity change, negative = inhibition, usual class: inhibitors; hit rate 4.4% among 360,000; further: on the % scale 0 is the no-effect control and ±100 the full control effect; nearly all actives have a fitted effect of over 60% in size
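AlphaScreen displacement of biotin-H3(5-23)K14Ac peptide (50 nM final) from BAZ2B (50 nM final) in PBS pH 7.4, 0.01% Tween-20; complex preformed 30 min RT, then compounds (top 110 uM) 30 min RT, beads 20 min dark.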
L3MBTL1 block – L3MBTL1 (human) inhibition. Q9Y468. AlphaScreen L3MBTL1–H3K9me1 peptide binding. Potency, µM (series often up to 57.1 µM), for inactives: at the top dose activity, negative = inhibition, most hits filed as inhibitors. hit rate 0.66% among 230,000. AID 485360; further: on the % scale 0 is the no-effect control and ±100 the full control effect; nearly all actives have a fitted effect of over 60% in size
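AlphaScreen proximity signal between nickel-chelate acceptor and streptavidin donor beads (final 10 ug/mL) reports binding of 50 nM L3MBTL1 to 75 nM biotin-H3 K9me1 peptide; complex incubated with compounds 30 min at room temperature; cefsulodin titration as control.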
JMJD2A Tudor – JMJD2A Tudor domain (human) inhibition. O75164. hit rate 4.4% among 390,000. AlphaScreen JMJD2A-Tudor / H3K4me3 peptide binding. Potency, µM (top dose mostly 114 µM), for the others: at the top dose activity change, negative = inhibition, most hits filed as inhibitors; further: on the % scale 0 is the no-effect control and ±100 the full control effect; nearly all actives have a fitted effect of over 50% in size
The depositor's hits bear a star; ? = inconclusive; . = no result shown; [ ] = remark or other dose. The call rests on the fitted dose curve; in most records, active means well fitted curve in the direction sought with a large enough effect; inconclusive means small, poorly fitted or top-dose-only effect, or another doubt; inactive means no such curve, though single readings can be large; an effect the other way counts as inactive or inconclusive. Potency means the concentration at half of the fitted maximal effect.

SMILES	G9a block	Sfp inh	HP1b binding inh	BAZ2B inh	L3MBTL1 block	JMJD2A Tudor
COc1ccc(/C=C/C(=O)Nc2ccc(-n3nncc3-c3ccc(OC)c(OC)c3)cc2)cc1OC	50µM*	4%	22%	-3%	-7%	-11%
Cc1ccc(S(=O)(=O)N2CCC(C(=O)Nc3ncccc3O)CC2)cc1	7%[59 µM]	.	23%	?	0%	-18%
Cc1nc2ccccc2cc1C(=O)O	?	-2%	36%	-15%	.	-12%
O=C1CCc2nc3ccccc3c(=O)n2N1	-50%[12.7 µM]	11%	27%	56µM*	22%	?
Cc1c(/C=C(\C#N)C(=O)NCc2ccccc2)cc(C#N)n1C	15%	18%	8%	7%	.	-13%
COc1ccc(OC)c(S(=O)(=O)N2CCCC(N3CCN(c4ccccc4)CC3)C2)c1 (stereo not given)	-16%	16%	14%	?	.	-24%
COc1ccc2[nH]c3c(=O)n(Cc4ccc(C(=O)N5CCC(C(N)=O)CC5)cc4)c(=S)[nH]c3c2c1	3.2µM*	22µM*	?	?	9%	4µM*
O=S(=O)(Nc1c(O)ccc2ccccc12)c1cccc2ccccc12	.	.	79µM*	.	.	79µM*
[C-]#[N+][C@H](O[C@@H]1O[C@H](CO)[C@@H](O)[C@H](O)[C@H]1O)c1ccccc1	.	.	38%	.	.	-10%
COC(=O)c1ccc(Cn2cc(/C=C\[N+](=O)[O-])c3ccccc32)o1	.	56µM*	-7%	?	-5%	?
COC(=O)c1c(NC(C)=O)sc2c1CCCC2	-26%[59 µM]	-13%	33%	-12%	1%	3%
C=CCn1c(CNS(=O)(=O)c2ccc(Cl)cc2)n[nH]c1=S	32µM*	9%	28%	-13%	.	28µM*
CC1(NC(=O)Cc2c(F)cccc2Cl)CCS(=O)(=O)C1 (stereo not given)	.	.	36%	.	0%	-4%
Cc1ccc(S(=O)(=O)c2nc(-c3ccccc3Cl)oc2N2CCN(C)CC2)cc1	.	.	?	.	?	50µM*
O=C(O)c1cc(O)ccc1O	.	.	88%	.	.	-14%
Cc1ccc(OCC(=O)N2N=C(c3ccncc3)CC2(O)C(F)(F)F)cc1C (stereo not given)	33%	23%	51%	-12%	0%	-24%
Cc1cc2n(n1)SC(Nc1cc(Cl)ccc1Cl)N2 (stereo not given)	7.9µM*	2%	-4%	2%	?	-32%
CN(C(=O)OC(C)(C)C)c1ccc(-c2nc3ccccc3s2)cc1	.	.	95%	.	.	46%
Fc1ccc(CNCc2ccccc2C(F)(F)F)cc1	?	21%	49%	6%	17%	-1%
Cc1noc(C)c1-c1nc(NCc2ccccc2)c2ccccc2n1	13%[0.501 µM]	-13%	.	.	.	.
O=S(=O)(NNc1ccc(F)cc1F)c1cccc(Cl)c1	1.3µM*	?	?	?	.	10µM*
O=C1CC(c2ccc(Cl)cc2)n2nc(N3C(=O)c4ccccc4C3=O)nc2N1 (stereo not given)	-33%[59 µM]	-28%	25%	79µM*	-6%	?
CC1CN(S(=O)(=O)c2cccc(C(=O)Nc3ccc(S(=O)(=O)Nc4ncccn4)cc3)c2)CC(C)O1 (stereo not given)	?	12%	33%	7%	.	0%
COc1cccc(C(=O)Oc2ccccc2/C=C\C(=O)c2cc3ccccc3o2)c1	11µM*	?	6%	?	-12%	-31%
Nc1c2c(=O)oc(-c3ccccc3)cc2nn1-c1ccccc1	-19%[59 µM]	3%	18%	-5%	0%	-31%
SMILES	G9a block	Sfp inh	HP1b binding inh	BAZ2B inh	L3MBTL1 block	JMJD2A Tudor
CCN(CCNCC(O)COc1ccccc1C(C)C)c1cccc(C)c1 (stereo not given)	10µM*	45µM*	?	28µM*	.	0.79µM*
COc1ccc(-c2nc(CSCC(=O)N3CCN(c4ccc(OC)cc4)CC3)c(C)o2)cc1	11µM*	.	-19%	35µM*	.	?
Cc1ccc(C)c(-n2c(-c3cccnc3)n[nH]c2=S)c1	32µM*	-22%	8%	?	4%	22µM*
C(=N\c1nccs1)/c1c[nH]c2ccccc12	?	45µM*	29%	?	.	-19%
CCN(CC)CCN(CC(=O)N(C1CCCCC1)C1CCCCC1)C(=O)c1ccco1	45µM*	-23%	?	50µM*	.	1.6µM*
c1csc(-c2nn3c(Cn4nnc5ccccc54)nnc3s2)c1	?	9%	34%	3%	8%	-11%
CC(C)(C)OC(=O)N1CCN(C(=O)c2[nH]cnc2C(=O)NCC(=O)OCc2ccccc2)CC1	71µM*	19%	27%	-1%	-1%	-19%
Cc1ccccc1-n1c(Cn2c(=O)sc3ccccc32)nnc1SCC(=O)Nc1nccs1	-4%[59 µM]	13%	52%	3%	-5%	2%
CCOC(=O)c1ccc(NC(=O)C2CCCN(c3ncnc4onc(C)c34)C2)cc1 (stereo not given)	2%[59 µM]	.	8%	8%[57.1 µM]	.	-3%
COc1ccc(-n2c(COc3ccc(C)cc3)n[nH]c2=S)cc1	.	-10%	16%	2%	4%	-37%
CCCn1cnc2c(N)c(C)c(C)cc21	1.8µM*	7%	16%	3%	-5%	-21%
CC(C)(C)SCCNC(=O)CN(c1ccc(F)cc1)S(=O)(=O)c1ccccc1	0%	11%	14%	-1%	7%	-4%
CCOC(=O)CNC(=O)c1cc2c(=O)oc3ccccc3c2s1	15%[59 µM]	.	26%	11%	.	13%
O=C(NCC(=O)N1CCN(S(=O)(=O)c2c(F)cccc2F)CC1)c1ccccc1F	-7%	.	42%	-3%	-4%	?
CCN1C(=O)/C(=C2/C=CC=CN2C)SC1=S	?	?	?	?	.	-24%
CCOc1ccccc1NC(=O)CSc1nccn1-c1ccccc1	?	-5%	-21%	50µM*	-14%	-33%
CCOC(=O)n1c(=O)oc2ccc(Cl)cc21	20µM*	14%	27%	5%	-3%	28µM*
CCCCCC(=O)NNC(=S)NC(=O)c1ccccc1[N+](=O)[O-]	-42%	-3%	21%	-29%	-1%	-13%
CCCCCn1c(=N)c(S(=O)(=O)c2ccc(C)cc2)cc2c(=O)n3cc(C)ccc3nc21	-1%[59 µM]	.	41%	5%	.	19%
O=C(NCc1ccccc1F)C1CCCN(C(=O)Nc2ccccc2)C1 (stereo not given)	-9%	8%	20%	-4%	.	-8%

Bioassay records from PubChem BioAssay.
